PI4K2A block: blocks human PI4K2A kinase activity; Q9BTU6; purified PI4K2A, ADP-Glo luminescence, 1 h; stronger effect = lower value; activity change, negative = inhibition, % at 76.9 µM; hit rate 0.13% among 420,000; AID 1346378; in the data active means activity change below about -50%; inconclusive means mostly about -30% to -49%;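 further: -100% = wells without enzyme as full effect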
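Compounds are screened against recombinant PI4K2A using PI as substrate and ATP, the latter dispensed at 300 microM. Reactions run one hour at ambient temperature before ADP-Glo detection; full inhibition defined by wells lacking enzyme.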
TrxR1 substrate: rat thioredoxin reductase 1 substrate activity | Potency, µM (titrated, usually from 114 µM), for the others: at the highest dose activity change, negative = substrate turnover | purified TrxR1 substrate turnover, NADPH consumption readout | hit rate 0.01% among 390,000 | O89049; further: potency means the concentration at half of the fitted maximal effect; nearly all actives have a fitted effect of over 50% in size
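Rat TrxR1, dispensed at 90 nM, was prereduced with 400 uM NADPH (final) for 5 min at ~22 deg C, then incubated with compound 15 min before 400 uM selenite. A first-read NADPH fluorescence drop versus no-compound background flagged substrates.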
rTrxR1 inhibitor: inhibitors of rat thioredoxin reductase 1; O89049; recombinant rTrxR1, NADPH fluorescence consumption, selenite substrate; Potency, µM (doses to about 114 µM), without a hit: top-dose activity change, negative = inhibition, most hits filed as inhibitors; hit rate 1% among 390,000; further: potency means the concentration at half of the fitted maximal effect; nearly all actives have a fitted effect of over 65% in size
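Rat TrxR1 (90 nM in the dispensed reagent) was pre-reduced with 400 uM NADPH for 5 min at room temperature, then incubated with compound for 15 min. After 400 uM selenite was added, NADPH fluorescence (Ex 340/Em 450 nm) was followed for 8 min.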
GALK inhibitor: blocks human galactokinase activity; Potency, µM (highest dose often 57.5 µM), for the others: at the highest dose activity change, negative = inhibition, actives largely listed as inhibitors; P51570; AID 1868; Purified GALK, Kinase-Glo residual ATP luminescence; hit rate 0.007% among 270,000; further: potency means the concentration at half of the fitted maximal effect
Target sequence (P51570 whole entry, looked up): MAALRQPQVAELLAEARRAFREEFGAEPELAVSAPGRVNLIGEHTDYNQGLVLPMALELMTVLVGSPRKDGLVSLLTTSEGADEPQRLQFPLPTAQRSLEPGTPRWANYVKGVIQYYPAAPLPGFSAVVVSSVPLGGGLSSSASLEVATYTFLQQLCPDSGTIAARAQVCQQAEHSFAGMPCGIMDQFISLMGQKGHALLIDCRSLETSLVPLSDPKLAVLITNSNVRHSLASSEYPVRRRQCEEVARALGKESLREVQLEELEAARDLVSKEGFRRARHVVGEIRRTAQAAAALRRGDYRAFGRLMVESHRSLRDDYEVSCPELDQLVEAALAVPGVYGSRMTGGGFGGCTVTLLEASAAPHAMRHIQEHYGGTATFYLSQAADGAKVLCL
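Quantitative HTS: GALK 5 nM, ATP 35 uM, galactose 100 uM, 1 h room temperature, then luciferase-based ATP detection.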
* hit, by the source's call; i = inactive; u = inconclusive; x = not tested or not shown; [ ] = another dose, or the depositor's remark. This is a sample that favours compounds with a hit; in the whole collection about 1.1% have one here. Unless noted, the call rests on the fitted dose curve; in most records, active means well fitted curve in the direction sought with a large enough effect; inconclusive means small, poorly fitted or top-dose-only effect, or another doubt; inactive means no such curve, though single readings can be large; an effect the other way counts as inactive or inconclusive. Unless noted, on the % scale 0 is the no-effect control and ±100 the full control effect.

SMILES	PI4K2A block	TrxR1 substrate	rTrxR1 inhibitor	GALK inhibitor
CCOC(=O)COn1c(=O)c(-c2ccco2)[n+]([O-])c2ccccc21	-1	8%	8.9µM*	-1%
Cc1ccc2cc(CN(C(=O)c3ccco3)c3cccc(C)c3C)c(=O)[nH]c2c1	4	6%	18µM*	-1%
CCc1ccc(NC(=O)Cn2ccn(-c3ccc(C)c(C)c3)c(=O)c2=O)cc1	-4	-1%	-19%	x
Cc1cccc2cc(CN(CC3CCCO3)C(=O)c3ccco3)c(=O)[nH]c12 (stereo not given)	7	9%	16µM*	-2%
CCCC(=O)OCOC(=O)C1=C(C)NC(C)=C(C(=O)OC)C1c1cccc(Cl)c1Cl (stereo not given)	-1	x	x	x
COC(=O)[C@]12C[C@H](CC(=O)NCc3ccc(C)o3)C(=O)N(CCC3=CCCCC3)C1=C[C@H](C(C)C)O[C@@H]2C1CC1	4	x	x	x
C(=C\c1ccco1)/c1nc2ccccc2[nH]1	-23	-1%	u	10%
Cc1csc(=O)n1CC(=O)OCc1nnc(-c2ccc([N+](=O)[O-])cc2)o1	-2	-2%	5%	x
O=C(CC(Sc1ccc(Br)cc1)C(=O)O)c1ccc(Br)cc1 (stereo not given)	x	x	x	-7%
Cc1cccc(NC(=O)C2CCCN(S(=O)(=O)c3ccc4c(c3)oc(=O)n4C)C2)c1C (stereo not given)	2	-2%	9%	x
COc1cc2c(cc1OC)CN(CCC(=O)c1ccc(Br)cc1)CC2	52	-3%[57.1 µM]	0.28µM*	0%
Cc1ccc(N/N=C(\Cc2nc3ccccc3[nH]2)c2ccccc2)cc1	0	-3%	79µM*	-2%
COc1ccc2cccc(CCNC(C)=O)c2c1	-4	x	x	x
Cc1ccc(C(=O)c2c(C)oc3c2C(=O)C(=O)c2ccccc2-3)cc1	-63*	u	22%[57.1 µM]	0%
Cc1ccc(NC(=O)c2c(C)oc3ccc(O)c(CN4CCCCCC4)c23)cc1	-1	-2%	u	x
O=c1[nH][nH]c2c(N=Cc3ccccc3O)ccc(F)c12	-27	6%	3.2µM*	x
S=c1ncc2[nH]c(=S)[nH]c2[nH]1	-8	-6%	-15%	x
c1csc(C2C3=C(Nc4ncnn42)c2ccccc2OC3)c1 (stereo not given)	-6	18%	79µM*	2%
COc1cccc(OC)c1C(=O)NCC12CC3CC(C1)CC(CNC(=O)c1c(OC)cccc1OC)(C3)C2	8	-3%	20%	1%
O=C(O)CCCN1C(=O)/C(=C/C=C/c2ccco2)SC1=S	-10	-23%	35µM*	5%
O=S1(=O)c2ccc(N3CCSCC3)cc2Oc2ccccc2CN1Cc1cn(Cc2ccc(F)cc2)nn1	-4	x	x	x
Cc1ccc(N(C)C(=O)c2sc3nc4n(c(=O)c3c2C)CCCC4)cc1C	-1	70%	21%	x
Oc1ccc2c(c1)OCC1(O)Cc3cc(O)c(O)cc3C21 (stereo not given)	-3	8%	4.5µM*	x
O=C(O)c1ccc(C=C(c2nc3ccccc3s2)c2nc3ccccc3s2)cc1	0	-6%[57.1 µM]	4%[57.1 µM]	1%
CCc1ccc(NC(=O)c2ccc3c(c2)nnn3CC)cc1	0	-6%[57.1 µM]	-1%[57.1 µM]	x
SMILES	PI4K2A block	TrxR1 substrate	rTrxR1 inhibitor	GALK inhibitor
CCOc1ccc(NC(=O)Cn2c(=O)oc3cc(S(=O)(=O)N4CCC(C)CC4)ccc32)cc1	-5	-8%	-7%	x
O=C(/C=C/c1ccco1)Nc1ccc(CN2CCOCC2)cc1	-5	-11%	-26%	1%
O=C(O)CCc1ccc(-c2cccs2)n1-c1ccc(C(=O)O)cc1	1	6%	71µM*	0%
CCOC(=O)c1c(C)oc2c1c1c(c3ccccc32)OCN(CCCC(=O)O)C1	-6	-1%	3.5µM*	4%
NC(=O)c1c(N)sc2c1CCCC2	-2	4%	50µM*	1%
C1=C(c2ccccc2)CCN(c2nc3ccccc3n3cnnc23)C1	5	14%	4µM*	2%
CCOC(=O)c1ccc(-c2ccc(C=O)o2)cc1	4	72%[57.1 µM]	u	13%
O=C(O)/C=C/C(=O)Nc1ccccc1-c1ccccc1NC(=O)/C=C/C(=O)O	0	8%[57.1 µM]	u	1%
CCOC(=O)N/N=C\c1ccc([N+](=O)[O-])o1	1	-6%	7.1µM*	x
O=S(=O)(CCOc1ccccc1)c1nc2ccccc2[nH]1	-5	0%	45µM*	-1%
Cc1oc(=O)c(NC(=O)c2cccc(Cl)c2)cc1C(=O)c1ccccc1	2	3%	35µM*	-3%
CC1COc2ccccc2N1C(=O)c1ccccc1Cl (stereo not given)	4	2%	18%	-6%
Cc1nc2c(nc1C)C(=O)c1ccccc1C2=O	-56*	9%[57.1 µM]	16%[57.1 µM]	x

Screens from PubChem BioAssay.
